The list is not random: actives were taken first. Their share in the collection is about 2.7%.
MsrA inh – inhibits bovine methionine sulfoxide reductase A; purified bovine MsrA, absorbance read-out; inhibition, % at 15.5 µM; 360,000 tested, 0.75% active; in the data active means inhibition above about 4.5%;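 further: 0% = vehicle wells with enzyme and 100% = reference inhibitor wells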
MsrA act – activators of bovine methionine sulfoxide reductase A; purified bovine MsrA, absorbance read-out; activation, % at 10.6 µM; 360,000 tested, 0.3% active; in the data active means activation above about 7.5%;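 further: 0% = vehicle and 100% = reference activator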
rCAG RNA binder – molecules binding r(CAG) RNA repeats; r(CAG) RNA repeat, TO-PRO-1 dye displacement fluorescence; inhibition, % at 3 µM; 370,000 tested, 1.3% active;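 active means inhibition above the plate cutoff, the mean of all test compounds on that plate plus 3 SD, cut at about 35% in these data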;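 further: 0% = DMSO alone and 100% = 100 µM mitoxantrone as full dye displacement; higher means more dye released from RNA so lower well fluorescence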
NadD inh – blocks S. aureus nicotinate mononucleotide adenylyltransferase | purified NadD enzyme, colorimetric absorbance read-out | inhibition, % at 20 µM | 360,000 tested, 0.78% active; in the data active means inhibition above about 26%
* hit, by the source's call; . = no result shown.

SMILES | MsrA inh | MsrA act | rCAG RNA binder | NadD inh
CN1C(=C2C(=O)OC(C)(C)OC2=O)Sc2ccccc21 | 4.8* | -4 | -1 | -2
COc1ccc(C=C2OC(=O)C(C(C)=O)=C2O)cc1 | 9.1* | -11 | 34 | -3
CCN(CC)CCCN1C(=O)C(O)=C(C(=O)c2cc3cccc(OC)c3o2)C1c1ccncc1 (centres undefined) | 4.8* | -4 | 4 | 3
O=[N+]([O-])c1ccc(S(=O)(=O)Nc2ccc(-c3csc(-c4ccccc4)n3)cc2)cc1 | 1 | . | 79* | .
O=C(COc1ccc(Br)cc1)NCCCNC(=O)c1ccncc1 | 0 | -3 | -6 | 3
Nc1c(C(=O)NC2CC2)sc2nc3c(c(-c4ccco4)c12)CC/C3=C/c1ccco1 | . | -9 | . | 93*
Cc1ccc(C(=O)N/C(=C\c2cccs2)c2nc3ccccc3[nH]2)cc1 | 4.6* | -9 | 4 | 5
O=S(=O)(Nc1ccc(S(=O)(=O)N2CCCCCC2)cc1)c1cccs1 | -1 | -6 | 22 | -3
Cc1onc(-c2ccccc2Cl)c1C(=O)Nc1nnc(-c2ccc(Br)cc2)s1 | 0 | -1 | 46* | 4
Cc1noc(NS(=O)(=O)c2ccc(NC(=O)/C=C/c3ccc(C(C)C)cc3)cc2)c1C | 1 | -4 | 85* | 14
Cc1cc(C)n(-c2ccc(-n3ccnc3)nn2)n1 | -1 | -1 | -1 | -1
COc1ccc(NC(=O)C(=O)N/N=C/c2cc(C)n(-c3cccc(Cl)c3Cl)c2C)c(OC)c1 | -1 | -7 | 1 | 36*
COc1ccc([C@@H]2CC=C(C(=O)O)[C@H](c3ccccc3)N2S(=O)(=O)c2ccccc2C)cc1 | 0 | -2 | 36* | -2
COc1ccc(OC)c(C2/C(=C(/O)c3cnn(-c4ccccc4)c3C)C(=O)C(=O)N2CCN(C)C)c1 (centres undefined) | 0 | -3 | 4 | -5
COc1ccc(Cc2nnc(N=Nc3c(O)[nH]c4ccc(Br)cc34)[nH]c2=O)cc1 | -2 | -12 | 14 | 38*
CC(=O)c1ccc(N(CC(=O)NC2CCCC2)C(=O)CCC(=O)Nc2cc(C)on2)cc1 | 0 | -5 | -3 | -6
CC(=O)c1ccc(Nc2nc(C(C)N)cs2)cc1 (centres undefined) | 4.6* | -6 | 0 | 20
CCS(=O)(=O)C1=NN2C(=N)/C(=C\c3ccc(OS(=O)(=O)c4ccccc4)cc3)C(=O)N=C2S1 | . | -4 | . | 7
Cc1ccc(CC(=O)N2CCN(S(=O)(=O)c3ccccc3)CC2)cc1C | 4.6* | -10 | -3 | 8
Cc1cccc(NC(=O)/C(C#N)=C/c2ccc[nH]2)c1C | 3 | -2 | -3 | -7
c1coc(-c2nc3nc4ccccc4nc3n2CC2CCCO2)c1 (centres undefined) | 2 | 2 | 6 | -10
CC(NC(=S)NCCN1CCOCC1)C12CC3CC(CC(C3)C1)C2 (centres undefined) | 0 | -3 | -5 | -5
COc1ccc([C@H]2CC(=O)C=C(c3ccc(F)cc3OCc3ccccc3)C2)cc1OC | 2 | -6 | 11 | -10
CCOc1ccc(-n2ccc(=O)c(C(=O)Nc3ccc(S(=O)(=O)Nc4nccs4)cc3)n2)cc1 | 4 | -9 | 68* | 26
Cc1ccc(S(=O)(=O)c2c(N)n(/N=C/c3ccco3)c3nc4ccccc4nc23)cc1C | -1 | -5 | 16 | 54*
SMILES | MsrA inh | MsrA act | rCAG RNA binder | NadD inh
COc1cccc(/C=C2\SC(=S)N(N3CCOCC3)C2=O)c1OC | 0 | -4 | -2 | -11
Cc1cccc(NC(=O)CSc2nnc(-c3ccco3)c(-c3ccco3)n2)c1 | 4.9* | -10 | 42* | 11
O=C(C=P(c1ccccc1)(c1ccccc1)c1ccccc1)c1ccccc1-c1ccccc1C(=O)C=P(c1ccccc1)(c1ccccc1)c1ccccc1 | -1 | -10 | 8 | 56*
Cc1ccc(S(=O)(=O)NC(CC(=O)n2nc(C)cc2C)c2ccccc2)cc1 (centres undefined) | 0 | -5 | -4 | 0
CCN1CCN(C(C(=O)NC2CCCCC2)c2ccnc3ccccc23)CC1 (centres undefined) | -2 | -3 | 2 | -2
CCCOc1ccc(N2C(=O)CC(SC(=NC)Nc3ccc(F)cc3)C2=O)cc1 (centres undefined) | 2 | -7 | -1 | -7
C#CCOCCOCCOCCNc1nc(N2CCN(C(=O)CCCCCCCCCCNC(=O)[C@H](CO)n3cc(CCCSC)nn3)CC2)nc(N2CCN(C(=O)CCCCCCCCCCNC(=O)[C@H](CCCN=C(N)N)n3cc(C[C@@H](C)CC)nn3)CC2)n1 | . | 2 | . | 62*
CC1(C)CC[C@]2(C(=O)n3ccnc3)CC[C@]3(C)[C@H](C(=O)C=C4[C@@]5(C)C=C(C#N)C(=O)C(C)(C)[C@@H]5CC[C@]43C)[C@@H]2C1 | -1 | -7 | 53* | 43*
CNC(=O)C[C@H]1C(=O)N(CCc2ccccc2)C[C@@H]1CSC | 0 | -6 | 2 | -10
Cc1ccc(-c2csc(/C(C#N)=C(\O)CCl)n2)cc1 | 1 | -1 | 35* | 11
OC(Cn1ccnc1)c1ccc(Cl)cc1Cl (centres undefined) | -2 | -4 | 1 | -3
COc1ccc(C2C(C(=O)Nc3cc(OC)c(OC)c(OC)c3)CCC(=O)N2c2ccc(OC)cc2)cc1 (centres undefined) | . | . | 3 | .
FC(F)(F)c1nnc2c(Sc3ccccc3)nc3ccc(Cl)cc3n12 | 0 | -12 | 1 | 1
COc1ccc2[nH]c(=O)c(CN(Cc3cccnc3)C(=S)NCC3CCCO3)cc2c1 (centres undefined) | 1 | -3 | -6 | 1
O=C(NCCc1ccccc1)OCc1cn(Cc2cc(F)ccc2F)nn1 | . | . | -1 | .
CC(=O)C1=CCC(c2ccc(C)cc2)N(S(=O)(=O)c2ccc(Cl)cc2)C1 (centres undefined) | 1 | -3 | 4 | -7
CCCCNS(=O)(=O)c1cc2c3c(c1)CCN3C(=O)CC2 | 2 | -3 | -3 | -5
COc1ccc(C(=O)Nc2ccccc2C(=O)O)cc1NC(=O)C(c1ccccc1)c1ccccc1 | -1 | -4 | 82* | 15
O=c1cc(CO)[nH]nc1CO | 1 | 0 | 1 | 0
COCC(C)n1c(SCC(=O)NC(=O)NC2CCCC2)nc2ccccc2c1=O (centres undefined) | 1 | 7 | -2 | -9
N#Cc1c(-c2ccccc2)nc(SCC(=O)NC2CCCCC2)[nH]c1=O | 2 | -1 | 31 | 5
CC[n+]1c(/C=C/N(C)c2ccccc2)oc2ccccc21 | 4.7* | -9 | -2 | -7
c1csc(-c2nc3c4ccccc4c4ccccc4c3[nH]2)c1 | 1 | 2 | 60* | 25
Nc1ccnc(=O)[nH]1 | -1 | -6 | 2 | 0
O=C(N/N=C/c1cc([N+](=O)[O-])ccc1O)c1cccc(NC(=O)c2cccc(Cl)c2)c1 | 1 | -5 | -1 | 63*
SMILES | MsrA inh | MsrA act | rCAG RNA binder | NadD inh
Cc1ccccc1-c1nn[nH]n1 | 0 | 4 | 0 | 3
O=[N+]([O-])c1ccc(/C=N/n2cnc3ccccc32)s1 | 2 | 18* | 9 | -7
Oc1cccc(C=Nc2cccc3ccccc23)c1O | 1 | -12 | 16 | 45*
COc1ccc(CNc2cccc3[nH]c(C(F)(F)F)nc23)cc1 | 0 | -2 | 42* | 4
Cc1c(N=Nc2c(-c3ccc([N+](=O)[O-])cc3)[nH]n(C(N)=S)c2=O)cccc1[N+](=O)[O-] | 0 | -2 | 21 | 81*
COc1cc(/C=N/Nc2nncn2/N=C/c2ccc(O)c(OC)c2)ccc1O | 4.6* | 5 | -3 | -3
O=C(CCn1c(=S)oc2ccccc21)NCCC1=CCCCC1 | 1 | -1 | -1 | -9
Nn1c(SCC(=O)Nc2ccc(S(=O)(=O)Nc3nccs3)cc2)nnc1-c1ccco1 | . | . | 10 | .
COc1ccc([C@H]2Oc3cc(O)cc(O)c3C(=O)C2[C@@H]2C(=O)c3c(O)cc(O)cc3O[C@@H]2c2ccc(OC)cc2)cc1 (some centres undefined) | 4 | . | 58* | .

Screens from PubChem.
